# Screening data from PubChem BioAssay.
# This is a sample that favours compounds with a hit; in the whole collection about 4% have one here.
# esBAF inh: blocks esBAF chromatin remodeling in mouse ES cells; AID 602393; Bmi1-luciferase knock-in reporter, 24 h; 100% = twice the neutral-well signal; actives 2% (n = 350,000); reporter increase, % at 12.5 µM; in the data active = activation above about 40%; inconclusive = no clear call, values can overlap the other calls;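 also: a rise in the Bmi1 reporter signal indicates esBAF inhibition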
# Wnt bcat act: activators of Wnt/beta-catenin signaling; Wnt/beta-catenin reporter cell assay, activator, plate reader; activation, % at 9.35 µM; actives 1.2% (n = 300,000); AID 743398; in the data active = activation above about 30%, passing the limit was not always enough; inconclusive = no clear call, values can overlap the other calls
# EWS-Fli inh: blocks EWS/Fli oncoprotein-driven transcription | A673 NR0B1-luciferase reporter, viability-normalised | inhibition, % at 12.6 µM | actives 0.67% (n = 350,000) | AID 651661;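 active = mean inhibition of at least 50% after viability correction, with every replicate also passing that limit; inconclusive = mean reaches 50% but only one of two replicates passes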;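 also: firefly luciferase signal divided by Alamar Blue viability fluorescence both relative to DMSO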
# MITF TRPM1 inh: inhibitors of MITF-driven TRPM1 promoter in melanoma cells. SK-MEL-5 TRPM1 promoter luciferase, 24 h. inhibition, % at 12.5 µM. AID 488899. actives 0.83% (n = 330,000);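 active = mean inhibition across replicates of 60% or more, whatever share of single replicates reaches that level; inconclusive = some that reach 60%, reason not given; inactive = mean inhibition across replicates below 60%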
# MITF act: MITF TRPM1 promoter activation in melanoma cells. SK-MEL-5 TRPM1-promoter luciferase, 24 h; % of positive control, neutral wells = 0. activation, % at 12.5 µM. actives 0.75% (n = 300,000);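 active = mean activation of at least 80% with every replicate also reaching 80%; inconclusive = mean reaches 80% but some replicate falls short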
# PAX8 reporter: lowers PAX8-driven luciferase in RMG-I cells; RMG-I TPO-luciferase reporter, SteadyGlo, 24 h; inhibition, % at 12.6 µM; actives 1.2% (n = 360,000);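 active = mean replicate inhibition at least 60% with every replicate also reaching 60%; inconclusive = only one of the two criteria is met; inactive = mean below 60% and not all replicates reaching 60%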;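 also: luciferase light reporting Pax8 driven TPO promoter activity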
# Numbers stand for hits; n = inactive; u = inconclusive; x = not tested or not shown.
SMILES,esBAF inh,Wnt bcat act,EWS-Fli inh,MITF TRPM1 inh,MITF act,PAX8 reporter
COc1ccc(-c2cnc3c(c2)C(=O)N([C@@H](C)CO)C[C@@H](C)[C@@H](CN(C)S(=O)(=O)c2ccc(OC)cc2)O3)cc1,x,x,n,x,x,x
CCOC(=O)c1c(C)oc2c(F)c(F)c(F)c(F)c2c1=O,n,n,x,100,n,x
COCCNC(=O)C[C@H]1C=C[C@@H](NC(=O)NC2CCCC2)[C@H](CO)O1,n,x,n,x,x,n
O=C(COc1ccc(/C=N/NC(=O)c2cc3ccccc3o2)cc1Cl)Nc1ccccc1,n,x,x,95.3,n,x
C[C@@H]1CN([C@H](C)CO)C(=O)c2cccc(NC(=O)Nc3ccc(F)cc3)c2O[C@@H]1CN(C)Cc1ccc(Oc2ccccc2)cc1,n,x,n,x,x,x
C/C(=N\NC(=O)c1cc2c(s1)CCC(C)C2)c1ccncc1 (stereo unspecified),n,n,n,n,n,n
Cc1cc(C)c2nc(NNC(=O)c3ccc(S(=O)(=O)N4CCc5ccccc5C4)cc3)sc2c1,n,n,n,77.7,n,61.7
COCCCN(C(C)=O)c1nc(-c2ccccc2)cs1,46,n,x,n,n,n
Cc1ccc(-c2nc3cc(C)c(Br)c(C)n3c2Cc2cccc(F)c2)cc1,54,n,n,x,x,n
Cc1cccc(Nc2ncnc3ccccc23)c1,x,47,x,n,n,n
C[C@@H]1CCCCO[C@@H](CN(C)CC2CCCCC2)[C@@H](C)CN([C@@H](C)CO)C(=O)c2cc(NS(=O)(=O)c3ccc(F)cc3)ccc2O1,n,x,n,x,x,72
Cc1ccc2c(c1)C(=NC1CCCCC1)c1cc3ccccc3nc1-2,x,n,n,n,n,n
CC(=O)Nc1ccc2c(c1)Cc1ccc(Cl)cc1-2,46,n,n,n,n,n
COc1ccc(N2C(=O)c3ccccc3C2O)cc1 (stereo unspecified),n,44.2,n,n,n,n
COc1ccc(C(=O)N/N=C(\C)c2ccccn2)cc1OC,n,n,x,73,n,70
FC(F)(F)c1ccccc1Cc1c(-c2cccc(Cl)c2)nc2ccc(Br)cn12,41.8,n,n,x,x,n
C[C@H]1CN([C@@H](C)CO)C(=O)c2cc(NS(=O)(=O)c3cn(C)cn3)ccc2O[C@H]1CN(C)S(=O)(=O)c1cn(C)cn1,n,x,n,x,x,n
Cc1ccc(S(=O)(=O)Nc2ccc3c(c2)C(=O)N([C@H](C)CO)C[C@H](C)[C@H](CN(C)C(=O)Nc2ccccc2)O3)cc1,n,x,n,x,x,n
C[C@H](CO)N1C[C@H](C)[C@@H](CN(C)C(=O)NC2CCCCC2)OCCCC[C@H](C)Oc2ccc(NS(=O)(=O)c3ccc(Cl)cc3)cc2C1=O,n,x,n,x,x,n
Cc1ccc(Nc2nc(-c3ccc(O)c(O)c3)cs2)nc1,x,n,n,x,x,n
Cc1nc(-c2ccccn2)sc1C(=O)Nc1ccc(F)cc1F,57.7,x,x,n,x,x
O=C(CN1CCOCC1)N[C@H]1CC[C@H](CCNC(=O)C2CCC2)O[C@H]1CO,n,x,n,x,x,n
C[C@@H]1CN([C@@H](C)CO)C(=O)c2cc(NC(=O)Nc3ccc(F)cc3)ccc2O[C@@H](C)CCCCO[C@H]1CN(C)S(=O)(=O)c1cn(C)cn1,n,x,n,x,x,n
COc1ccc(S(=O)(=O)N[C@@H]2C=C[C@H](CC(=O)N3CCc4ccccc4C3)O[C@H]2CO)cc1,n,x,n,x,x,n
Cc1ccccc1S(=O)(=O)NCC[C@H]1CC[C@@H](NC(=O)Nc2cccc(Cl)c2)[C@H](CO)O1,n,x,n,x,x,n
SMILES,esBAF inh,Wnt bcat act,EWS-Fli inh,MITF TRPM1 inh,MITF act,PAX8 reporter
Cc1ccccc1S(=O)(=O)N1CC(=O)N2[C@H](C1)[C@H](c1ccc(C#CCC(C)C)cc1)[C@@H]2CO,x,x,n,x,x,n
CCCC(=O)Nc1ccc(C(=O)COC(=O)C2CC2C)cc1 (stereo unspecified),n,45,n,n,n,n
Cc1noc(C)c1S(=O)(=O)N(C)C[C@@H]1Oc2ccc(NS(C)(=O)=O)cc2C(=O)N([C@H](C)CO)C[C@@H]1C,n,x,n,x,x,x
O=C(Cc1ccccc1)N[C@H]1CC[C@@H](CC(=O)N2CCOCC2)O[C@H]1CO,n,x,n,x,x,n
CCCc1ccc(-c2cc(C(=O)NN3CCOCC3)c3ccccc3n2)cc1,n,x,x,n,n,x
COc1ccc(-n2cnc3ccccc32)cc1,n,n,n,n,n,x
O=C(C1CC1)N1CC2(C1)[C@@H](c1ccccc1)[C@@H](CO)N2C(=O)c1cccnc1,x,x,n,x,x,x
C/C(=N\NC(=O)c1cc2c(s1)CCC(C)C2)c1ccc[nH]1 (stereo unspecified),n,u,n,n,104.4,n
COc1cccc(C(=O)NC2CCCC2)c1,n,n,n,n,n,n
O=C(c1cccnc1)N1CC(=O)N2[C@H](CO)[C@@H](c3ccc(/C=C/c4ccccc4)cc3)[C@@H]2C1,x,x,n,x,x,n
Cc1cccc(NC(=O)c2cc(-c3ccc(C)c(C)c3O)n[nH]2)c1,43.4,n,n,n,n,n
CCCc1cc(C(=O)Nc2ccc(C)cc2)no1,73.2,55.7,n,x,x,n
Cc1ccc(C(=O)N/C(=C\c2ccc(-c3cccc([N+](=O)[O-])c3)o2)C(=O)NCCCN(C)C)cc1,n,n,n,n,x,n
C[C@H](CO)N1C[C@H](C)[C@@H](CN(C)C(=O)CC2CC2)Oc2cc(-c3cccnc3)ccc2S1(=O)=O,n,x,n,x,x,x
CSc1ccccc1OCc1cc(C(=O)NCc2cccc(C)n2)no1,78,n,n,n,96,n
C[C@H]1CCCCO[C@H](CN(C)C(=O)Nc2ccc(C(F)(F)F)cc2)[C@@H](C)CN([C@@H](C)CO)C(=O)c2cc(NC(=O)Nc3ccc(F)cc3)ccc2O1,n,x,n,x,x,84
S=C1SCN(Cc2ccccc2)CN1Cc1ccccc1,n,n,n,n,n,n
CC(=O)NC1C(OCc2ccccc2)OC(CO)C(OC(C)=O)C1OC(C)=O (stereo unspecified),x,36.0,x,n,n,n
CCOC(=O)c1c(C)oc(=O)c(CC)c1O,x,n,n,x,x,n
Cc1cc2ncc(-c3cccc(Cl)c3)cn2n1,x,n,n,n,n,n
CC(C)NC(=O)N1CC(=O)N2[C@H](CO)[C@@H](c3ccc(C#CCN(C)C)cc3)[C@@H]2C1,x,x,n,x,x,n
CCOC(=O)N1CCC(NC(=O)c2ccc3c(c2)N=C(CC)c2cc(C)ccc2S3)CC1,n,n,x,n,n,n
COc1ccc(-n2ncc3c(N(C)C4CCCCC4)ncnc32)cc1,n,n,77.5,n,n,n
COc1ccc(-c2cc(NC=O)c3ncc(-c4cc(OC)c(OC)c(OC)c4)n3c2)cc1,n,n,n,x,x,71.6
COc1ccc(CN(C)C[C@H]2OCCCC[C@@H](C)Oc3ccc(NC(=O)c4ccncc4)cc3C(=O)N([C@H](C)CO)C[C@H]2C)cc1,n,x,n,x,x,x
